Source: PubChem
The list is not random: actives were taken first. Their share in the collection is about 2.5%.
LEDGF integ inh: blockers of LEDGF/p75-dependent integrase strand transfer – biochemical, TR-FRET, high throughput, primary screen. inhibition, % at 3.7 µM. HIV-1 integrase (with human LEDGF/p75). 370,000 compounds, 0.64% hits. TR-FRET IN-LEDGF/p75 DNA integration, Eu/Cy5;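 active means inhibition above the screen-wide mean plus 3 SD, cut at about 13% in these data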;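 further: signal is the Cy5 over europium emission ratio at 671 and 618 nm; 0% = plate median of compound wells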
UHRF1 MBD2 ctr: UHRF1 methylated DNA binding inhibitors, primary screen, counter-screen for MBD2 inhibitor project, biochemical, TR-FRET, human UHRF1, single concentration; E3 ubiquitin-protein ligase UHRF1 (Homo sapiens), Q96T88; UHRF1 binding to methylated oligo; inhibition, % at 4.4 µM; 370,000 compounds, 0.75% hits; in the data active means inhibition above about 21%;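 further: UHRF1 SRA domain binding a hemimethylated CpG hairpin DNA probe; 0% = median of test compound wells and 100% = reference inhibitor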
Target sequence (Q96T88 whole entry, looked up, the tested form may be a part): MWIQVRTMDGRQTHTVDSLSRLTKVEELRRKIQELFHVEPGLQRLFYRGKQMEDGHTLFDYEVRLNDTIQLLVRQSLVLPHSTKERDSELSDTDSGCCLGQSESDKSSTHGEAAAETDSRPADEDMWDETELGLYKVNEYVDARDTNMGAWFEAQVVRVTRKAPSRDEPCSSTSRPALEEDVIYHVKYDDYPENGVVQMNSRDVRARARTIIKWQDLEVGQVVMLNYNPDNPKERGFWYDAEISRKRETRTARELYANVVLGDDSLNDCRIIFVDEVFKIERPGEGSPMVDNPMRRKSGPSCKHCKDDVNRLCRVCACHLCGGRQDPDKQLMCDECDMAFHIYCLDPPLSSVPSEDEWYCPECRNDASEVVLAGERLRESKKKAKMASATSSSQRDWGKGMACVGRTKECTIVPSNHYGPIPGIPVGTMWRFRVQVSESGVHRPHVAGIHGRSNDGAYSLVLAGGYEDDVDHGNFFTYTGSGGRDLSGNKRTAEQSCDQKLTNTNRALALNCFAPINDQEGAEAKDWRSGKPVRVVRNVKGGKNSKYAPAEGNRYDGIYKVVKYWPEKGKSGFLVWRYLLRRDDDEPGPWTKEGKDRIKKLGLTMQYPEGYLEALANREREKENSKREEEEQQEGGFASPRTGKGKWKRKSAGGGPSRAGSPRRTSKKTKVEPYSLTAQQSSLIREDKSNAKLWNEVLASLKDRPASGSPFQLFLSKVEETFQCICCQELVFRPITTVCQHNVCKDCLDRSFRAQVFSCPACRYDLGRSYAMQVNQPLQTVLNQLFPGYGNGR
MBD2 DNA inh: inhibitors of MBD2 binding to methylated DNA, primary screen, biochemical, TR-FRET, DNA-binding domain, human; MBD2 binding to methylated oligonucleotide; inhibition, % at 4.4 µM; 370,000 compounds, 0.31% hits; AID 686964, 2013; in the data active means inhibition above about 13%
PRMT1 inh: PRMT1 methyltransferase inhibitors, primary screen, biochemical, fluorescence polarization; Protein arginine N-methyltransferase 1 (Homo sapiens), Q99873; recombinant PRMT1, activity-based probe fluorescence polarization; inhibition, % at 2.79 µM; 370,000 compounds, 1.3% hits; AID 652257, 2013;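 active means inhibition above about 21% made by adding two undisclosed values, limit read from the data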
IN multimer act: HIV-1 IN multimer formation enhancers, counter-screen for LEDGF/p75 integration inhibitor project, biochemical, TR-FRET. shares compounds with LEDGF integ inh. TR-FRET HIV-1 integrase multimerization. activation, % at 7.7 µM. 2,000 compounds, 17% hits. AID 1053131, 2014; in the data active means activation above about 8.9%
TR-FRET interf: TR-FRET optical interference artefacts, confirmation, artefact control for LEDGF/p75-dependent integration inhibitor project, biochemical, HIV-1 IN multimerization. shares compounds with LEDGF integ inh. TR-FRET optical interference counterscreen. inhibition, % at 7.7 µM. 2,000 tested, under 10 active;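 active means inhibition above the mean over all tested compounds plus 3 SD, which no compound reached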;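 further: 0% = integrase with antibodies and DMSO and 100% = antibodies without integrase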
IN-LEDGF confirm: inhibitors of HIV-1 IN-LEDGF/p75 DNA integration, confirmation, biochemical, TR-FRET; TR-FRET LEDGF/p75-dependent HIV-1 integration; 2,000 compounds, 36% hits; AID 1053136, 2014; shares compounds with LEDGF integ inh; inhibition, % at 3.7 µM; in the data active means inhibition above about 14%
An asterisk follows results filed as active; x = no result given.

SMILES	LEDGF integ inh	UHRF1 MBD2 ctr	MBD2 DNA inh	PRMT1 inh	IN multimer act	TR-FRET interf	IN-LEDGF confirm
COc1cc(-c2cc(=O)c3c(O)c(OC)c(OC)c(O)c3o2)ccc1O	25*	-3	-1	4	27*	-136	22*
COc1ccc(-n2c(Cn3c(=O)sc4ccccc43)nnc2SCC(=O)N2CCCC2)cc1	32*	-3	2	2	0	2	-1
Cc1cc2c(N)cccc2nn1	73*	45*	9	44*	8	-28	78*
Cc1onc(-c2c(F)cccc2Cl)c1C(=O)OCC(=O)N(C)c1ccccc1	0	9	6	0	x	x	x
Oc1cc(NCCN2CCOCC2)cc2cccnc12	37*	4	0	21*	-3	10	42*
COc1ccc(N2CSC3=C(C#N)C(c4cccs4)CC(=O)N3C2)cc1 (configuration not stated)	-2	1	2	3	x	x	x
COc1ccc(CC(=O)NCCC(C)C)cc1S(=O)(=O)N1CCOCC1	89*	-1	5	-2	-3	14	-2
O=C(c1cc(-c2ccccc2)nn1-c1ccccc1)N1CCN(S(=O)(=O)c2c(F)cccc2F)CC1	-5	-3	0	2	x	x	x
COC1=CC(=O)c2nc(Cl)ccc2C1=O	32*	11	-2	3	2	-8	58*
C/C(=N/NC(=O)c1cc(O)c(O)c(O)c1)c1ccc([N+](=O)[O-])cc1	31*	22*	5	16	19*	-98	51*
O=C(O)c1ccc(N/N=C/c2ccc(-c3cccc(Cl)c3)o2)cc1	3	-1	0	4	x	x	x
O=C(CC[C@H]1O[C@@H](n2cnc3c(NC(=O)c4ccccc4)ncnc32)[C@H](O)[C@@H]1O)N[C@@H](CO)Cc1c[nH]c2ccccc12	4	1	-9	-2	x	x	x
CCCCC(=O)Nc1ccc2c(c1)nc(CCN1CCN(C)CC1)n2C	82*	1	-8	-6	2	-9	3
Nc1ccc2nc(CCCO)[nH]c2c1	-2	-6	-6	-2	x	x	x
CCOC(=O)c1c(S(=O)(=O)N2CCN(C)CC2)c(C)n(C)c1C	6	0	2	-3	x	x	x
COc1ccccc1N(CC(=O)NC1CCCCC1C)S(=O)(=O)c1cccs1 (configuration not stated)	34*	0	-1	-4	0	0	6
O=C(CSc1nc2ccccc2c(=O)[nH]1)Nc1ccc(C(=O)O)cc1	1	0	0	-3	x	x	x
CCCCn1c(N)c(N(CCOC)C(=O)c2ccc(N3CCCC3)c([N+](=O)[O-])c2)c(=O)[nH]c1=O	27*	-7	-7	0	0	-2	2
Cc1nnc(N/N=C/c2cc(C)n(-c3ccc(F)cc3)c2C)n1N	45*	11	1	8	-2	10	-2
O=C(COc1cc(F)ccc1[N+](=O)[O-])Nc1cc(S(=O)(=O)N2CCCC2)ccc1Cl	5	4	-1	-3	x	x	x
CC(NS(=O)(=O)c1ccc(Br)cc1F)[C@H](O)c1ccccc1 (some centres not stated)	15*	-2	4	0	2	-8	-3
CC1C/C(=C/c2cccs2)C(=O)/C(=C/c2cccs2)C1 (configuration not stated)	29*	28*	2	22*	0	2	5
COc1c(-c2ccc(O)cc2)oc2cc(O)cc(O)c2c1=O	15*	28*	11	1	9	-43	45*
O=C(Nc1nc2ccccc2s1)c1cnccn1	-3	3	6	1	x	x	x
O=S1(=O)N[C@H](Cc2ccccc2)COc2cccc(N3CCCCC3)c21	39*	22*	7	4	-1	6	0
SMILES	LEDGF integ inh	UHRF1 MBD2 ctr	MBD2 DNA inh	PRMT1 inh	IN multimer act	TR-FRET interf	IN-LEDGF confirm
CCOc1ccccc1-c1ccc2nccn2c1	1	-4	-6	-1	x	x	x
COc1cc(C(=O)c2nccc3cc(OC)c(OC)cc23)c([N+](=O)[O-])cc1OC	33*	28*	-2	-3	0	1	45*
Cc1cc(CNC(=O)Cn2cc([N+](=O)[O-])cn2)c2ccccc2n1	17*	-2	0	2	-2	8	6
COc1ccc(-c2cc(=O)[nH][nH]2)cc1	15*	-6	0	8	3	-9	3
Cc1ccc(NC(=O)C2CCN(S(=O)(=O)c3cccs3)CC2)cc1	0	-3	-7	-1	x	x	x
CCc1nnc(NC(=O)CN2CCN(Cc3ccccc3C)CC2)s1	4	-1	3	0	x	x	x
O=C(/C(=N/N=C/c1ccc(O)c(O)c1O)c1ccccc1)c1ccccc1	14*	-3	0	27*	3	-13	28*
CCN(C[C@H]1N[C@@](CC)(C(=O)OC)[C@H]2C(=O)N(Cc3ccccc3)C(=O)[C@@H]12)C(=O)Nc1ccc(C(F)(F)F)cc1	66*	1	3	4	-2	10	-5
COC(=O)C[C@@H]1OC[C@H](C(C)C)N1S(=O)(=O)c1ccc(C)cc1	1	1	4	4	x	x	x
CN(C)S(=O)(=O)N1CCC(CO)(Cc2cccc(C(F)(F)F)c2)CC1	32*	-2	-3	-3	1	-3	-6
Cc1ccc(S(=O)(=O)N2CCN(C(=O)COC(=O)c3cccnc3Cl)CC2)c(C)c1	66*	-2	-7	-3	-2	7	1
COc1cc(-c2[nH]nc3c2C(c2ccco2)C(C#N)=C(N)O3)cc(OC)c1OC (configuration not stated)	16*	6	1	-3	2	-9	8
COc1cc(NCCCC(C)N)c2ncccc2c1 (configuration not stated)	30*	-4	-16	4	5	-19	63*
COC(=O)c1cc(-c2ccc(C)cc2)n[nH]1	2	2	0	-4	x	x	x
CCCNC(=O)C[C@H]1CC[C@H]2[C@@H](COc3ccc(NC(=O)c4cncs4)cc3C(=O)N2C)O1	3	4	10	3	x	x	x
Cc1c(C(=O)N2CCCCCC2)c(S(=O)(=O)Nc2ccccc2F)c(C)n1C	-1	5	0	2	x	x	x
Cc1cc(N2Cc3ccccc3C2)ccc1C=O	9	-2	-10	-1	x	x	x
S=c1[nH]nc(-c2ccco2)n1/N=C/C=C/c1ccco1	21*	26*	11	13	16*	-80	74*
COc1ccc(OC)c(S(=O)(=O)N2CCC(C(=O)NCc3cccs3)CC2)c1	2	2	-1	-5	x	x	x
